From PubChem BioAssay (Tox21)
Where “and” joins values, the source holds several entries; their conditions need not be identical. Identical values can stand only once. Results filed as inconclusive are left out. A call without a number means that no potency is given here. Some structures have more than one record in an assay (separate samples or runs), and their calls can disagree. Calls of active or inactive are those of the source. Unless noted, calls come from the whole dose curve; as a rule, active = well fitted curve in the direction sought with a large enough effect in the repeat runs; inconclusive = weak or mixed curves; inactive = no such curve, though single readings can be large; an effect the other way counts as inactive or inconclusive.

Key:
[1] = qHTS assay to identify small molecule antagonists of the vitamin D receptor (VDR) signaling pathway - cell viability counter screen (AID 743225); note: nearly all actives have a fitted effect of over 50% in size; note: potency is the fitted concentration of half-maximal effect
Outline: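 In this counter screen, VDR-bla HEK 293T cells receive test compound plus 3 nM final calcitriol for 16 h at 37C. Room-temperature steps of 2 h with the beta-lactamase substrate, then 30 min with CellTiter-Glo, precede the luminescence read.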

[2] = qHTS assay to identify small molecule agonists of the endoplasmic reticulum stress response signaling pathway (AID 1159516; active = well fitted activation curve with a large enough effect in the signal ratio in the repeat runs, not every such curve was filed as active; the % refers to the signal ratio)
Outline: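 Reporter HeLa cells (ESRE-beta-lactamase) underwent 5 hr compound incubation at 37 C and 5% CO2 in quantitative HTS format. Detection followed 2 hr of FRET substrate loading at room temperature.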

[3] = qHTS assay to identify small molecule agonists of the endoplasmic reticulum stress response signaling pathway - cell viability counter screen (AID 1159517; calls by dose curve; note: nearly all actives have a fitted effect of over 50% in size; note: potency is the fitted concentration of half-maximal effect)
Outline: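 HeLa cells carrying an ESRE-driven beta-lactamase reporter receive compound for 5 hr at 37 C. Cell viability is then gauged with CellTiter-Glo by luminescence, 30 min at room temperature.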

[4] = qHTS assay to identify small molecule antagonists of the retinoid-related orphan receptor gamma (ROR-gamma) signaling pathway - cell viability counter screen (AID 1159520); note: nearly all actives have a fitted effect of over 50% in size; note: potency is the fitted concentration of half-maximal effect
Outline: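 Cytotoxicity was read from cellular ATP (CellTiter-Glo luminescence) after 16 hr at 37 C with 1 uM doxycycline induction. The inducer was added 2 hr after compound transfer to Tet-on ROR gamma CHO cells.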

[5] = molecular target: Nuclear receptor ROR-gamma (Homo sapiens) (UniProt P51449); test: qHTS assay to identify small molecule antagonists of the retinoid-related orphan receptor gamma (ROR-gamma) signaling pathway (AID 1159521; note: nearly all actives have a fitted effect of over 50% in size; note: potency is the fitted concentration of half-maximal effect)
Outline: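 Screening format: cell-based luciferase reporter in CHO cells with doxycycline-inducible RORγ. Compound pre-exposure lasts 2 h, doxycycline is 1 uM final, induction runs 16 h at 37 C, and ONE-Glo luminescence is read.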

[6] = qHTS assay to identify small molecule agonists of the AP-1 signaling pathway - cell viability counter screen (AID 1159525; calls by dose curve; note: nearly all actives have a fitted effect of over 55% in size; note: potency is the fitted concentration of half-maximal effect)
Outline: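 Luminescent ATP readout (Cell Titer Glo, 30 min RT), normalised to DMSO and tetra n-octyl ammonium bromide controls. Cells were ME-180 AP-1-bla in 0.5% dialyzed FBS Opti-MEM, with a 5 h, 37 °C compound exposure.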

[7] = qHTS assay to identify small molecule agonists of the AP-1 signaling pathway (AID 1159526; calls by dose curve)
[8] = qHTS assay to identify small molecule antagonists of the estrogen related receptor signaling pathway with the pleiotropic PPARgamma coactivator (PGC) cell viability counter screen (AID 1224822; note: series mostly up to about 46 µM)
Outline: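 Compounds in DMSO, with positive and negative controls, were applied to PGC/ERR cells (2,000/well) and left 17.5 h at 37 C before CellTiter-Fluor detection.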

[9] = qHTS assay to identify small molecule antagonists of the estrogen related receptor (ERR) signaling pathway from Tox21 library - cell viability counter screen (AID 1224834); note: nearly all actives have a fitted effect of over 30% in size; note: potency is the fitted concentration of half-maximal effect
Outline: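 CellTiter-Fluor fluorescence measured; ERR cells; 17.5 h compound incubation at 37 C; 30 min reagent step.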

[10] = qHTS assay to identify small molecule agonists of the RXR signaling pathway - cell viability counter screen (AID 1159529); note: nearly all actives have a fitted effect of over 50% in size; note: potency is the fitted concentration of half-maximal effect
Outline: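 Viability read-out for the RXR-alpha agonist qHTS: luminescent CellTiter-Glo signal after 30 min at RT. HEK 293T bla reporter cells, 2% charcoal-stripped FBS, 16 hr compound incubation; tetraoctyl ammonium bromide as cytotoxic control.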

[11] = qHTS assay to identify small molecule antagonists of the retinoid acid receptor (RAR) signaling pathway - cell viability counter screen (AID 1159551); note: nearly all actives have a fitted effect of over 35% in size
Outline: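 Seed C3RL4 cells; next day add compound, then retinol to 1 uM final; incubate 6 h at 37 C; add CellTiter-Glo; read luminescence after 30 min at RT.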

[12] = qHTS assay to identify small molecule antagonists of the retinoic acid receptor (RAR) signaling pathway (AID 1159552; note: nearly all actives have a fitted effect of over 50% in size; note: potency is the fitted concentration of half-maximal effect)
Outline: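 Using a RARE-driven luciferase construct in C3RL4 cells, retinol at 1 uM final provided the agonist stimulus while compounds were co-applied. After 6 hours at 37 C, luminescence was recorded to flag inhibitors of retinol signaling.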

[13] = molecular target: Retinoic acid receptor RXR-alpha (Homo sapiens) (UniProt P19793); test: qHTS assay to identify small molecule agonists of the RXR signaling pathway (AID 1159527; calls by dose curve; note: nearly all actives have a fitted effect of over 35% in size)
Outline: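 Fluorescence ratio readout (460 vs 530 nm) from GeneBLAzer RXR-alpha HEK 293T cells after 16 hr compound treatment; cells seeded 5 hr beforehand in low-serum, charcoal-stripped medium.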

[14] = qHTS assay to identify small molecule agonists of the retinoic acid receptor (RAR) signaling pathway (AID 1159553); note: potency is the fitted concentration of half-maximal effect
Outline: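 Activation of retinol signaling was monitored via a RARE luciferase reporter in C3RL4 cells. After 6 hr compound treatment at 37 C, detection reagent was added for 30 min at room temperature before luminescence reading.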

[15] = qHTS assay to identify small molecule antagonists of the estrogen related receptor (ERR) signaling pathway - cell viability counter screen (AID 1224818);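 note: series mostly up to about 46 µM; viability measured after 17.5 h of compound exposure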
Outline: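 In the same ERR cell assay, compound-treated wells (17.5 h, 37 C) were multiplexed with a fluorogenic viability reagent, CellTiter-Fluor, read after 30 min to flag cytotoxic substances.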

Sequence of Retinoic acid receptor RXR-alpha (Homo sapiens) (P19793 whole entry, looked up): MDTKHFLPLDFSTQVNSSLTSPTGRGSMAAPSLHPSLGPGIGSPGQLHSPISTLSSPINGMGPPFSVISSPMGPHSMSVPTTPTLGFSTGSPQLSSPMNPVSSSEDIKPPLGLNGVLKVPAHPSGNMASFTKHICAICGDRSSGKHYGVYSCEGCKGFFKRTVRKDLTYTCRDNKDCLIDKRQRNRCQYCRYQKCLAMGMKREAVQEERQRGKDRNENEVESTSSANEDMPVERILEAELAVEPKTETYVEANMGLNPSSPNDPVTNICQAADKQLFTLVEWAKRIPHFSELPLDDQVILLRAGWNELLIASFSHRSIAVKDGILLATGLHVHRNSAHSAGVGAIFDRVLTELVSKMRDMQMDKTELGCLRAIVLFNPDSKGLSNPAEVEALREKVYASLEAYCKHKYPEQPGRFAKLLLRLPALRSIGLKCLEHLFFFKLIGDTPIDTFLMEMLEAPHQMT

Compound | Potency [1] | Potency [2] | Potency [3] | Potency [4] | Potency [5] | Potency [6] | Potency [7] | Potency [8] | Potency [9] | Potency [10] | Potency [11] | Potency [12] | outcome [13] | Potency [14] | outcome [15]
c1ccc2c(c1)OCC(C1=NCCN1)O2 (stereo not drawn) | inactive | inactive | inactive | inactive | 23.7 µM (active) | inactive | inactive | inactive | 21.1 µM (active) |  |  |  |  |  | 
c1ccc(OCC2CO2)cc1 (stereo not drawn) | inactive | inactive | inactive | inactive | inactive | inactive | inactive |  | inactive | inactive | inactive | inactive |  |  | 
CC(C)OS(C)(=O)=O | inactive | inactive | inactive | inactive |  | inactive | inactive |  | inactive |  | inactive | inactive | inactive | inactive | 
NNC(=O)c1ccccc1 | inactive | inactive | inactive | inactive | inactive | inactive | inactive |  | inactive | inactive | inactive | inactive | inactive | 1.77 µM (active) | 
COc1ccc(/C(=C/C(=O)N2CCOCC2)c2ccc(Cl)cc2)cc1OC | inactive | inactive | inactive | inactive | inactive | inactive | inactive |  |  |  | inactive | inactive |  | inactive | 
CCCCCCCCCBr | inactive | inactive | inactive | inactive | inactive | inactive | inactive |  | inactive | inactive | inactive | inactive |  | inactive | 
CN(C)CCc1c[nH]c2ccc(O)cc12 | inactive | inactive | inactive | inactive | inactive | inactive | inactive |  | inactive |  | inactive | inactive |  |  | 
O=C(O)C1C2CCC(O2)C1C(=O)O (stereo not drawn) | inactive | inactive | inactive | 44.5 µM (active) |  | inactive | inactive |  |  | inactive | inactive | inactive | inactive | inactive | 
CCCN(CC)CC1COC2(CCC(C(C)(C)C)CC2)O1 (stereo not drawn) | inactive | inactive | inactive | inactive | inactive | inactive | inactive |  | inactive | inactive | inactive | inactive | inactive | inactive | 
CC(C)(C)OO | inactive | inactive | inactive | inactive |  | inactive | inactive |  | inactive | inactive | inactive | inactive | inactive | inactive | 
BrCBr | inactive | inactive | inactive | inactive |  | inactive | inactive |  | inactive | inactive | inactive |  | inactive |  | 
[Cl][Sb]([Cl])[Cl] | inactive | inactive | inactive | 48.6 µM (active) | 5.45 µM (active) | inactive |  |  | 21.7 µM (active) | inactive | inactive | inactive |  |  | 
COc1ccc(N)cc1N | inactive | inactive | inactive |  | 7.08 µM (active) and 14.7 µM (active) | 50.5 µM (active) and inactive |  |  | 31.6 µM (active) |  | inactive |  | inactive |  | 
O=C(NC(=O)c1c(F)cccc1F)Nc1cc(Cl)c(OC(F)(F)C(F)F)c(Cl)c1 | inactive |  | inactive | inactive | inactive | inactive | inactive |  | inactive | inactive | inactive | inactive |  |  | 
CCOC(=O)C1(c2ccccc2)CCN(CCC(C#N)(c2ccccc2)c2ccccc2)CC1 | inactive |  | inactive | inactive | 18.8 µM (active) | inactive | inactive |  | inactive | inactive | inactive | inactive |  | inactive | 
N#C/C=C/C#N | inactive |  | inactive | inactive | inactive | inactive | inactive |  |  | inactive | inactive | inactive | inactive | inactive | 
ClC1=C(Cl)C2(Cl)C3C(Cl)C(Cl)CC3C1(Cl)C2(Cl)Cl (stereo not drawn) | 54.8 µM (active) and 49 µM (active) |  | 49 µM (active) | 68.4 µM (active) | 27.2 µM (active) and 61.1 µM (active) | 24.5 µM (active) and 34.7 µM (active) |  |  | 68.4 µM (active) | 21.8 µM (active) and 21.9 µM (active) | inactive | 54.5 µM (active) |  |  | 
CC1(C)CC/C(=C/c2ccc(Cl)cc2)C1(O)Cn1cncn1 (stereo not drawn) |  | inactive |  | inactive | 24.2 µM (active) | inactive |  | inactive |  | inactive | inactive |  |  | inactive | inactive
O=[N+]([O-])c1ccc(Oc2ccc(C(F)(F)F)cc2[N+](=O)[O-])cc1 | inactive | inactive | inactive |  | inactive | inactive | inactive |  |  | inactive | inactive |  |  |  | 
